Our source for the Potency values is PubChem BioAssay AID1463 (National Center for Advancing Translational Sciences (NCATS), 2008).

In all, about 280,000 compounds went through this assay and about 2,600 (0.93%) were called active. Where a call stands in place of a potency, no number is given. Roughly 8% stayed inconclusive and do not appear here. The sample holds actives, similar compounds and a random draw of the others, so the mix is not that of the screen. Calls follow the shape of the dose curve; as a rule, active = well fitted curve in the direction sought with a large enough effect; inconclusive = small, poorly fitted or top-dose-only effect; inactive = flat fitted curve, though single readings scatter.
Potency is read from the fitted curve at half-maximal effect; tags tell the direction and shape of the fitted curve or compound fluorescence and quenching.

The nature of the test: Counterscreen qHTS for Inhibitors of Tau Fibril Formation, Fluorescence Polarization. Also: nearly all actives have a fitted effect of over 55% in size. Particulars: tau K18 P301L Alexa594 fluorescence, heparin fibrillization; series mostly up to 57.7 µM. The essentials:
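Human tau K18 P301L (15 uM unlabeled, 0.24 uM Alexa 594-labeled) in 100 mM sodium acetate pH 7 with 20 uM heparin, 6 hr at 37 C. ThT 30 uM added, 1 hr ambient; Alexa 594 FP and total fluorescence read at 555/632 nm.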
A general note: The purpose of a counterscreen is to sort out artefacts and off-target activity.
For `CCOc1ccccc1N(CC)C(=O)c1cc2ccc3cccnc3c2[nH]1`, the Potency result is “inactive”.
Under `CCCn1c2ccccc2c2cnn(CC(=O)NCC3CCN(Cc4ccc(C)cc4)CC3)c(=O)c21` stands “inactive”; under `Cc1ccc(OC(=O)CCC(=O)Nc2ccc(Br)cc2)cc1`, “inactive”.
Under `CCOc1ccc(-c2n[nH]c(C)c2-c2ccccn2)c(O)c1` stands “inactive”; under `O=C(Nc1ccncc1)c1cc2ccccc2o1`, “inactive”; under `Cc1nc2cc3c(cc2s1)OCO3`, “inactive”.
Under `COc1ccccc1CN1CCC(CNC(=O)c2cnn(-c3ccccc3Cl)c2C2CCN(C(=O)OC(C)(C)C)CC2)CC1` stands “inactive”.
For `COc1ccc(C2Sc3ccccc3NC3=C2C(=O)c2ccccc23)c(OC)c1OC` (centres undefined), the Potency was 6.31 µM [quencher] (active).
Under `COc1cccc(/C=N\NC(=O)C2=NNC(=O)C2C)c1O` (centres undefined) stands “inactive”; under `Cc1nc(NNC(=O)c2ccccc2)cc(-c2ccccc2)n1`, “inactive”.
For `COc1ccc(-c2csc(NC(=O)c3ccc(N4C(=O)CCC4=O)cc3)n2)cc1OC` the value was “inactive”.
As to `COc1ccc(CNc2nc(-c3ccc(Cl)cc3)nn2C(=O)c2ccccc2)cc1`, the Potency result is “inactive”.
Take `COc1ccc(CNC(=O)c2cc3cccc(OC)c3oc2=O)cc1`: the Potency entry is “inactive”.
On to `O=C(NC(=S)Nc1cccc2c(O)cccc12)c1cccc(Br)c1`, for which the Potency is 11.2 µM [quencher] (active).
Turning to `CCc1ccccc1NS(=O)(=O)c1ccc2nc(-c3ccccc3)[nH]c2c1`, the Potency result is “inactive”.
For `Cc1cc(C)cc(Nc2ncnc3onc(-c4ccc(F)cc4)c23)c1` the value was “inactive”; for `Cc1ccc(C(=O)NNC(=O)c2cc3cc4ccccc4nc3s2)cc1`, “inactive”.
Under `CSc1nc(-c2ccccc2Cl)nc2c1Cc1c(CO)cnc(C)c1O2` stands “inactive”; under `O=C(NNc1c2ccccc2nc2ccccc12)c1cc2ccccc2cc1O`, 4.47 µM [quencher] (active); under `CC(=O)Nc1cccc(/C(C)=N/NC(=O)c2ccccc2Cl)c1`, “inactive”.
Under `O=C(CCn1ccc2cc(S(=O)(=O)N3CCCC3)ccc21)NCc1cccc(Cl)c1` stands “inactive”; under `Cc1cc2c(cc3c(SCc4nc(-c5ccccc5)oc4C)nnc(C)n32)o1`, “inactive”; under `Cc1ccc(Nc2ccccc2N)cc1`, “inactive”.
On to `Nc1ccc(Nc2ccccc2)cc1`, for which the Potency is 14.1 µM [quencher] (active).
For the compound `Cc1ccc(C2c3[nH]c4ccccc4c3CCN2C(=O)c2cccc(C)c2)cc1` (centres undefined), the Potency entry is “inactive”.
Under `COc1ccc(-c2nnc(SCC(=O)Nc3ccc(C(C)C)cc3)nc2-c2ccc(OC)c(OC)c2)cc1OC` stands “inactive”; under `CSc1ccc(CCNC(=O)c2cc(C)nc3c2c(C)nn3-c2cccc(F)c2)cc1`, “inactive”; under `Cc1cc(/C=N/NC(=O)c2cccnc2)c(C)n1CC(C)C`, “inactive”.
Under `NS(=O)(=O)c1ccc(Nc2nc(-c3ccccc3)cs2)cc1` stands 15.8 µM [quencher] (active).
